Measured values from PubChem BioAssay AID1259415 (National Center for Advancing Translational Sciences (NCATS), 2018).
Hit rate of the full screen: of about 410,000 compounds, about 18,000 (4.4%) were called active. About 7% were inconclusive and are not listed. Shown is part of a subset that was picked to be rich in actives. Values without a mark were called inactive. Rule as the data show it: active = activity change below about -60%; inconclusive = no clear call, values can overlap the other calls; inactive = above about -39%.

assay: qHTS Assay for inhibitors of the human cytomegalovirus (HCMV); settings: HFF cells, HCMV-luciferase reporter, 72 h; at 57.5 µM; hits give low values
Excerpt: NCGC Assay Overview: Infection with human cytomegalovirus (HCMV) continues to pose significant threats for pregnant women and immunocompromised hosts. HCMV causes serious morbidity and mortality in transplant recipients, and congenital HCMV is the leading infectious cause of mental retardation and deafness in children. In the 1990s, the annual costs associated with the disease burden of congenital CMV were estimated at around $2 billion. A HCMV vaccine is not available yet and HCMV therapies result in intolerable side effects and emergence of drug resistant viruses. […] Towards this goal we have developed and characterized a luciferase HCMV reporter that was initially used in 96 well plates and then optimized to 1536-well plates for utilization in screening of the MLSMR collection, the NGCG diversity collection and the NCGC Pharmaceutical Collection of approved and investigational drugs.
NCGC Assay Protocol Summary:
This is a cell-based assay for HCMV inhibition in HFFs cells. The screening used 2 compound doses and the HCMV-luciferase at MOI of 1 PFU/cell. Cells were treated and infected with HCMV. At 72 h post infection cell lysates were collected and luciferase activity was determined using the Glomax-Multi + Detection System (Promega, Madison, WI). Data were normalized to the controls for basal activity (buffer only) and known HCMV inhibitors Salinmoycin.
1536-well assay protocol for the assay:
(1) Add 3 ul CMV/HFF cell culture. 1000 cells/well in DMEM nirmal media.
(2) Incubate 16 hr at 37C.
(3) Add 23 nl control compound, 10uM of Salinomycin.
(4) Add 23 nl compounds in DMSO solution.
(5) Add 3 ul CMV suspension. Final 1 puf/ul, Virus stock 2000pfu/ul
(6) Incubate 72 hrs at 37C.
(7) Add 4 ul OneGlo Luc Reagent.
(8) Incubate 5 min at room temperature.
% is scaled to controls: 0 for no effect and ±100 for the full control effect.

| Compound | activity change, negative = inhibition |
| --- | --- |
| COc1ccc(-c2nc3ccccc3o2)cc1NC(=O)c1cc([N+](=O)[O-])ccc1N1CCOCC1 | 17.1% |
| O=C(CN1C(=O)CCn2nc(-c3ccccc3)cc21)NCc1ccccc1 | 6.04% |
| CC[n+]1c(C)n(-c2ccccc2)c2ccc(NC(C)=O)cc21 | -79.8% (active) |
| O=C(CC1Oc2ccc(Cl)cc2NC1=O)NCc1ccccc1 (stereo not drawn) | -7.24% |
| CCCCNC(=O)C(C)N(CCN(C)C)C(=O)CCCN1C(=O)NC(c2ccc(Cl)cc2)C(C(=O)OCc2ccccc2)=C1C (stereo not drawn) | -68% (active) |
| Cc1ccc(C(=O)N/C(=C/c2cccs2)C(=O)N2CCCCC2)cc1 | -25.9% |
| Cc1cccc(NC(=O)Cn2cc(S(=O)(=O)Cc3ccccc3Cl)c3ccccc32)c1 | 0% |
| COc1ccc(N2CCN(C(=O)[C@@H](NC(=O)c3cc(OC)cc(OC)c3)C(C)C)CC2)cc1 | -2.95% |
| C/C(=N\OCC(=O)Nc1ccc(Br)cc1)c1cccs1 | -6.56% |
| CCCN(CCC)CCCNC(=O)Cn1ncc2c3ccccc3n(Cc3ccccc3)c2c1=O | -11.9% |
| Cc1ccc(NC(=O)Cn2nnc3sc4c(c3c2=O)CCC(C)C4)cc1 (stereo not drawn) | -19.7% |
| Cc1cccn2c(=O)c(/C=C(\C#N)C(N)=O)c(N3CCCCCC3)nc12 | -70.1% (active) |
| CC(=O)N1CCc2cc(S(=O)(=O)NC(Cc3ccccc3)C(=O)NCc3ccc(C)cc3)ccc21 (stereo not drawn) | -12.2% |
| CC(C)C(=O)Nc1nnc(SCC(=O)N2C(C)CCCC2C)s1 (stereo not drawn) | -28.8% |
| O=C(c1cccc(C(=O)N2CCN(c3ccc(F)cc3)CC2)c1)N1CCN(c2ccc(F)cc2)CC1 | -88.8% (active) |
| COc1ccc2c(c1)C=C(C(=O)NCc1cc(Br)ccc1OC)CO2 | -22.6% |
| COc1cc(/C=C/C(=O)O)cc(S(=O)(=O)Nc2ccccc2SC)c1OC | -14.9% |
| Cc1cc(C)c2nc3nc(C)cc(C)c3c(N)c2c1 | -100% (active) |
| Cc1ccc(-c2nc3cccc(C)n3c2Nc2ccc3c(c2)OCCO3)cc1 | 76% |
| CCc1nnc(NC(=O)C2CCN(C(=O)c3ccccc3C)CC2)s1 | 17.6% |
| O=C(CSCc1cnn(-c2ccccc2)c1-n1cccc1)NCc1ccccc1Br | -36.4% |

| Compound | activity change, negative = inhibition |
| --- | --- |
| c1ccc(C(=NNc2nc3ccccc3s2)c2ccccn2)cc1 | -99.2% (active) |
| Cc1ncoc1C(=O)NCCC(c1ccccc1)c1ccccc1 | -6.8% |
| COc1ccc(CCNC(=O)c2c3c(nc4ccccc24)C(=O)N(C2CCCCC2)C3)cc1OC | -6.18% |
| CC1(Cc2cccc(C#N)c2)C(=O)Nc2ccc(-c3cccc(C(F)(F)F)c3)cc21 (stereo not drawn) | -96.6% (active) |
| Nc1[nH]c(=S)nc2nc(-c3ccccc3)c(-c3ccccc3)nc12 | -3.08% |
| Cc1ccc(NC(=O)C(=O)NCC(c2cccnc2)N2CCOCC2)cc1 (stereo not drawn) | -12.5% |
| Cc1ccc(S(=O)(=O)NCc2nc3nc(C)cc(C)n3n2)cc1 | 14.6% |
| CCCS(=O)(=O)c1ncc(Cl)c(C(=O)Nc2scc(-c3ccccc3)c2C(=O)OCC)n1 | -98.8% (active) |
| CCOc1ccc(NC(=O)C(CC(C)C)N2Cc3ccccc3C2=O)cc1 (stereo not drawn) | 9.79% |
| Cc1cc(C)c(C)c(S(=O)(=O)N[C@@H](C)C(=O)OC(C)C(=O)NC(N)=O)c1C (stereo partly drawn) | -14.5% |
| CCc1cc2c(cc3c(=O)n(CC(=O)N4CCN(c5cc(Cl)ccc5C)CC4)nc(CC)n32)s1 | 12.7% |
| COc1ccc(C(=O)N(Cc2ccccc2)c2ccc(C)cc2)cc1S(=O)(=O)N1CCOCC1 | -15.2% |
| COc1ccc(NC(=O)NC(C)c2c(-n3cccc3)sc(C)c2C)cc1OC (stereo not drawn) | -77.2% (active) |
| COc1ccc(C(CNC(=O)c2ccc(NS(=O)(=O)c3ccc(F)c(C)c3)cc2)N(C)C)cc1 (stereo not drawn) | -9.49% |
| CCCCc1nn2c(=O)cc(COC(=O)c3ccccc3NC(=O)C(C)(C)C)nc2s1 | -7.43% |
| Cc1ccc(NC(=O)c2oc3ccccc3c2NC(=O)Cc2cccs2)cc1 | 14.9% |
| CC1=C(c2ccc(C)cc2)S(=O)(=O)NC1=NCCCN1CCN(c2cc(C)ccc2C)CC1 | -96.1% (active) |
| Cc1nn(C)c2c1c(C(F)(F)F)cc(=O)n2C(C)C(=O)NCc1ccc(Cl)cc1 (stereo not drawn) | 7.11% |
| O=C(Cc1csc(Nc2nc(=S)[nH]c3ccccc23)n1)NCCCN1CCN(c2cccc(Cl)c2)CC1 | 2.37% |
| Cc1ccc(S(=O)(=O)N(C)C)cc1NC(=O)COC(=O)/C=C/c1cccs1 | -32.1% |
| Cc1nc2sc3c(c2c(=O)n1NC(=O)CCl)CCCC3 | -63.7% (active) |

| Compound | activity change, negative = inhibition |
| --- | --- |
| Cc1ccc(-c2noc(CCC(=O)Nc3ccccc3N3CCN(C)CC3)n2)cc1 | -68.8% (active) |
| Cn1cc(S(=O)(=O)N2CCCCCC2)cc1C(=O)N1CCN(c2ccc(F)cc2)CC1 | -13.3% |
| CCOc1ccc(NC(=O)CN(C)C(=O)c2c(C)noc2C)cc1OCC | -5.36% |
| Cc1ccc(CCNC(=O)c2ccc3c(c2)N(Cc2cc(C)ccc2C)C(=O)c2ccccc2S3=O)cc1 (stereo not drawn) | -0.139% |
| O=C(NCc1nnc(SCC(=O)N2CCC(Cc3ccccc3)CC2)o1)c1ccco1 | -25.7% |
| Cc1ccsc1C(=O)C1CCCN(Cc2ccc(O)cc2)C1 (stereo not drawn) | 66.6% |
| CCN(CC)c1ccc(NC(=O)Cn2nc3c(cc2=O)CCCC3)c(C)c1 | -12.7% |
| CC(C)(C)OC(=O)NNc1c2ccccc2nc2ccccc12 | -89.2% (active) |
| O=C(CN1CCN(S(=O)(=O)/C=C/c2ccccc2)CC1)NC(=O)NCc1ccco1 | 61.6% |
| CCOc1ccc(NS(=O)(=O)c2ccc(N)cc2)nn1 | -10.2% |
| Clc1cccc(-n2ncc3c(NCCc4ccccc4)ncnc32)c1 | 41.5% |
| COc1ccc2c(c1)c(=Cc1ccc(N(C)C)cc1)c1cc(-c3ccccc3)[n+](C)n12 | -99.1% (active) |
| Cc1nn(CCOc2ccccc2)c(=O)n1-c1ccccc1F | 69.3% |
| C/C(=N\NC(=O)C1(C)CC1(Br)Br)c1ccc(C)cc1C (stereo not drawn) | 2.84% |
| O=C(CC(CC(=O)c1ccccc1)c1ccco1)c1ccccc1 | -38.2% |
| CC(C)(CNC(=O)Cc1ccc(Cl)cc1Cl)N1CCOCC1 | -8.38% |
| Cc1scc(C(=O)NNC(=S)NCc2ccccc2)c1C | -63.5% (active) |
| CCOc1ccc(C(=O)Nc2ccc3nc4c(c(Nc5ccccc5OC)c3c2)CCCC4)cc1 | -83.9% (active) |
| COc1cccc(NC(=O)c2ccc3nc(CCc4ccccc4)oc3c2)c1 | 41.2% |
| COc1ccc(C)cc1NC(=O)CCc1c(C)nn(-c2ccc(N3CCOCC3)nn2)c1C | 39.1% |
| CC(=O)Nc1c(C)nn(-c2ccccc2)c1N1CCC(C(=O)Nc2cc(Cl)ccc2C)CC1 | 54.8% |

| Compound | activity change, negative = inhibition |
| --- | --- |
| Clc1ccc(Cn2ncc3c(NCc4cccnc4)ncnc32)cc1 | -72.2% (active) |
| C/C(=C/c1ccccc1)C(=O)N1CCN(c2ccccc2)CC1 | -16.3% |
| CCCCn1c(CNC(=O)C23CC4CC(CC(C4)C2)C3)nnc1SCC(=O)Nc1ccc(C)cc1 | 13.3% |
| Cc1ccc(N(CC(=O)NCC(C)c2ccccc2)S(=O)(=O)N(C)C)cc1 (stereo not drawn) | -6.91% |
| Cc1nn2c(=O)cc(COC(=O)c3cccc(NC(=O)COc4ccccc4Cl)c3)nc2s1 | 14% |
| CC1=C(C(=O)OCc2ccc(C)cc2)C(c2ccccc2Cl)CC(=O)N1 (stereo not drawn) | -36.9% |
| CCOc1ccc(CCNC(=O)C2CCN(c3ccc(N4CCOCC4)nn3)CC2)cc1OCC | 2.74% |
| CCOC(=O)CSC1=C(C#N)C(c2sccc2C)CC(=O)N1 (stereo not drawn) | -85.4% (active) |
| CC(C)(C)OC(=O)N1CCC(c2c(C(=O)NCCc3ccsc3)cnn2-c2ccc(F)cc2F)CC1 | 0% |
| CC(C)NC(=O)C1CCC(Cn2c(=O)c3sccc3n(Cc3ccc(F)cc3)c2=O)CC1 (stereo not drawn) | 23.5% |
| COc1ccc(-n2c(SCC(=O)Nc3sc4c(c3C#N)CCCC4)nnc2-c2ccc(O)cc2)cc1 | -15.5% |
| CCCCOc1ccc(NC(=O)c2cc3c(n(-c4ccc(Cl)cc4)c2=O)CCCC3=O)cc1 | 14.9% |
| COc1ccc(C)cc1NC(=O)COCc1cc(-c2cccs2)on1 | -10.8% |
| Cc1ccc(Cl)cc1NC(=O)CCS(=O)(=O)c1ccc(Br)s1 | -33.6% |
| O=C1CCCC2=C1C(c1cccs1)n1nc(SCc3ccccc3)nc1N2 (stereo not drawn) | -15.6% |
| COc1ccccc1CNC(=O)C(=O)NCC(c1ccco1)S(=O)(=O)c1ccc(F)cc1 (stereo not drawn) | -13.4% |
| CN1c2ccccc2[C@@]2(CCN=C2N2CCOC2=O)[C@H]1c1cn(C)c2ccccc12 | 7.43% |
| COc1cc(NC(=O)c2cc(C3CC3)nc3c2c(C)nn3-c2ccccc2)cc(OC)c1 | -30% |
| COC(=O)c1ccc(NC(=O)CSc2n[nH]c(-c3ccccc3)n2)cc1 | 16.1% |
| CNc1nc2cnc(-c3ccsc3)cc2n1Cc1ccccc1 | 12.4% |
